Consider 36 compounds from PubChem BioAssay.

The first experiment can be described thus: COS7 lysate on small-molecule microarray, probe aHis, 635 nm (AID 1123).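 Note: z-score combines 667nm fluorescence intensity with signal-to-noise per printed compound spot.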 Particulars: COS7 cell lysate, fluorescence, higher = more signal.
Take `C=CCOC(=O)[C@@H]1[C@H]2C(=O)O[C@H](c3ccccc3)[C@H](c3ccccc3)N2[C@H](c2ccc(OCCOC(=O)[C@@H]3C[C@@H]4C(=O)N5CCC[C@H]5C(=O)N4[C@@H]3c3ccc(O)cc3)cc2)[C@@]12C(=O)Nc1ccc(I)cc12`: the composite z-score stood at 1.33.

The compound `COc1cc2c(cc1OC)CN(C(=O)[C@H]1[C@@H]3C(=O)O[C@@H](c4ccccc4)[C@@H](c4ccccc4)N3[C@@H](c3ccc(O)cc3)[C@]13C(=O)Nc1ccc(C#CC4=CCCCC4)cc13)CC2` came in with a composite z-score of 1.74. In turn, `COc1ccc(C(=O)Nc2ccc(CN3C(=O)[C@@]4(O[C@@H](CC(=O)N5CCC[C@H]5CO)[C@H]([Si](C)(C)c5ccc(OC)cc5)[C@H]4C)c4ccccc43)cc2)cc1` displayed a composite z-score of 1.78. Still for that read-out and setting: for `[N-]=[N+]=NCc1ccccc1C[C@]1(C(=O)NCC(O)CO)N=C(c2ccc(OCCCO)cc2)O[C@H]1c1ccccc1` (stereo partly drawn) the value was 2.57; for `COc1ccc([Si](C)(C)[C@H]2[C@H](CCO)O[C@@]3(C(=O)N(Cc4ccc(N5C(=O)COc6ccccc65)cc4)c4ccccc43)[C@@H]2C)cc1`, 0.303. With `C=C(COC)/C(=C/C[C@H](OC(=O)c1ccncc1)c1ccc(OCCO)cc1)c1cnc2ccccc2c1`, the composite z-score amounted to 1.46. Take `C=CCOC(=O)[C@@H]1[C@H]2C(=O)O[C@H](c3ccccc3)[C@H](c3ccccc3)N2[C@H](c2ccc(OCCOC(=O)[C@@H]3C[C@@H]4C(=O)N[C@@H](Cc5ccccc5)C(=O)N4[C@@H]3c3ccc(O)cc3)cc2)[C@@]12C(=O)Nc1ccc(I)cc12`: the composite z-score came to 1.28.

The nature of another experiment: compound binding in COS7 lysate, probe aLAP1, primary screen, cell lysate, small-molecule microarray (AID 1124).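 Note: lysate comes from COS7 cells expressing LAP1 and is applied at 0.3 µg/mL; score merges spot fluorescence near 667 nm with signal-to-noise over triplicate slides.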 As to conditions: probe aLAP1, fluorescence, higher = more signal.
Compound `COCC(=C=CC[C@@H](O)c1ccccc1OCCO)C[C@@H](O)c1cc(Cl)cc(Cl)c1O` came in with a composite z-score of 0.822. The compound `COc1ccc(C(=O)Nc2ccc(CN3C(=O)[C@@]4(O[C@@H](CCO)[C@H]([Si](C)(C)c5ccc(OC)cc5)[C@H]4C)c4ccccc43)cc2)cc1` yielded a composite z-score of 0.292. For `O=C1O[C@H](c2ccccc2)[C@H](c2ccccc2)N2[C@H]1[C@@H](C(=O)O)[C@]1(C(=O)Nc3ccc(C#CCCO)cc31)[C@H]2c1ccc(O)cc1`, the composite z-score was 0.514. In turn, `C=CC[C@@]1(C(N)=O)N=C(c2ccc(OCCCO)cc2)O[C@@H]1c1ccccc1CN=[N+]=[N-]` yielded a composite z-score of 1.13. As for `COCCOC(=O)N1C(=O)[C@@]2(c3cc(C#CC4=CCCCC4)ccc31)[C@H](C(=O)N1CCc3cc(OC)c(OC)cc3C1)[C@H]1C(=O)O[C@H](c3ccccc3)[C@H](c3ccccc3)N1[C@@H]2c1ccc(OCCO)cc1`, the composite z-score came out at 0.378. The same measure, in the same setting: the same measure for `COc1ccc(C(O)C2C=CC3C(=O)N(c4ccccc4)C(=O)C3N2Nc2ccccc2F)cc1OCc1ccccc1` (stereo not drawn): -0.0892; for `C=C(COC)/C(=C/C[C@@H](OC(C)=O)c1ccc(CO)o1)c1cnc2ccccc2c1`: 0.846; for `O=C1C[C@]2(c3ccc([N+](=O)[O-])cc3)C(=O)N(CCN3CCOCC3)c3cc(CO)ccc3[C@H]2N1C1CCCCC1`: -0.467. On the same count and under the same terms, the same measure for `COC(=O)C=C(CC(O)c1cccc(Cl)c1)OC` (stereo not drawn): 1.02; for `COc1cc2c(cc1OC)CN(C(=O)[C@@H]1[C@H]3C(=O)O[C@H](c4ccccc4)[C@H](c4ccccc4)N3[C@H](c3ccc(O)cc3)[C@@]13C(=O)Nc1ccc(C#CC4(O)CCCCCC4)cc13)CC2`: 0.548; for `[N-]=[N+]=NCc1ccccc1C[C@@]1(C(=O)NCC(O)CO)N=C(c2ccc(OCCCO)cc2)O[C@@H]1c1ccccc1N=[N+]=[N-]` (stereo partly drawn): 0.791. `CCOC(=O)C[C@H]1[C@H](OC(=O)Cc2ccc3c(c2)OCO3)[C@@H](NC(=O)c2ccc(-c3ccccc3)cc2)c2cc(OCCCO)ccc2N1C(=O)c1ccc2ccccc2n1` had a composite z-score of 0.0968. Turning to `O=C(NCc1ccccc1)[C@@]1(Cc2ccccc2)N=C(c2ccc(OCCCO)cc2)O[C@H]1c1ccccc1`, the composite z-score is 1.4. For the compound `O=C1NC(=O)C2C1C=CC(C(O)c1ccccc1)N2Nc1ccc(Cl)cc1Cl` (stereo not drawn), the composite z-score was found to be 1.23.

As to `CN(C)CCCNC(=O)[C@@]1(c2ccc([N+](=O)[O-])cc2)CC(=O)N(C2CCCCC2)[C@@H]1c1ccc(CO)cc1`, the composite z-score is -0.0291. `COC(=O)[C@@]1(Cc2ccccc2)[C@H]2c3cc(C(=O)N4CCCC4)n(Cc4cccc5ccccc45)c3C[C@H]2CN1C(=O)c1ccccc1` gave a composite z-score of 0.539. The same measure, in the same setting: the same measure for `CC(C)(C)OC(=O)CC[C@@]1(C(N)=O)N=C(c2ccc(OCCCO)cc2)O[C@@H]1c1ccccc1`: 0.26.

Consider `COc1cc2c(cc1O)C=[N+](Cc1cccc(OC(F)(F)F)c1)CC2`, for which the composite z-score is 0.173. Turning to `C=C(C)C1C(=C)CN([C@H](CO)c2ccccc2)C1=O` (stereo partly drawn), the composite z-score is -0.133. Compound `COCCCNC(=O)C1N=C(c2ccc(OCCCO)cc2)N(c2ccccc2)O1` (stereo not drawn) had a composite z-score of -0.193. The compound `C=CC[C@@]1(C(=O)NCc2ccccc2)N=C(c2ccc(OCCCO)cc2)O[C@@H]1c1ccccc1N=[N+]=[N-]` yielded a composite z-score of 0.736. Compound `CCOc1cc(C(O)C2C=CC3C(=O)N(c4ccccc4)C(=O)C3N2Nc2ccccc2)ccc1O` (stereo not drawn) gave a composite z-score of 0.791. Compound `O=C1O[C@H](c2ccccc2)[C@H](c2ccccc2)N2[C@H]1[C@@H](C(=O)NC[C@H](O)c1ccccc1)[C@]1(C(=O)Nc3ccccc31)[C@H]2c1ccc(OCCO)cc1` came in with a composite z-score of 0.218. Still for that read-out and setting: for `COc1ccc(C(O)C2C=CC3C(=O)N(C)C(=O)C3N2N2CCCCC2)c2ccccc12` (stereo not drawn) the value was -0.32; for `CN1C(=O)[C@]2(Cc3ccccc3)N=C(c3ccc(OCCCO)cc3)O[C@@H]2c2ccccc21`, 0.824. `C=CCOC(=O)[C@H]1[C@@H]2C(=O)O[C@@H](c3ccccc3)[C@@H](c3ccccc3)N2[C@@H](c2ccc(OCCOC(=O)[C@@H]3C[C@@H]4C(=O)N[C@@H](CCCCN(C)C)C(=O)N4[C@@H]3c3ccc(O)cc3)cc2)[C@]12C(=O)Nc1ccc(I)cc12`: the composite z-score came out at 0.278. On to `CC(C)(C)OC(=O)CC[C@@]1(C(=O)NCC(O)CO)N=C(c2ccc(OCCCO)cc2)O[C@@H]1c1ccccc1N=[N+]=[N-]` (stereo partly drawn), for which the composite z-score was 0.537. With `O=C1NCC(=O)N2[C@@H]1C[C@@H](C(=O)O)[C@H]2c1cccc(OCCO)c1`, the composite z-score came to 1.03. On to `CC(C)OC(=O)C=C1C[C@@H](c2ccccc2C(F)(F)F)O[C@@H](c2ccccc2C(F)(F)F)O1`, for which the composite z-score was determined as 0.354.

Regarding `C=CCOC(=O)[C@@H]1[C@H]2C(=O)O[C@H](c3ccccc3)[C@H](c3ccccc3)N2[C@H](c2ccc(OCCOC(=O)[C@@H]3C[C@@H]4C(=O)N5CCC[C@H]5C(=O)N4[C@@H]3c3ccc(O)cc3)cc2)[C@@]12C(=O)Nc1ccc(I)cc12`, the composite z-score is -0.0072. On the same count and under the same terms, for `COc1cc2c(cc1OC)CN(C(=O)[C@H]1[C@@H]3C(=O)O[C@@H](c4ccccc4)[C@@H](c4ccccc4)N3[C@@H](c3ccc(O)cc3)[C@]13C(=O)Nc1ccc(C#CC4=CCCCC4)cc13)CC2` the value was 0.969; for `COc1ccc(C(=O)Nc2ccc(CN3C(=O)[C@@]4(O[C@@H](CC(=O)N5CCC[C@H]5CO)[C@H]([Si](C)(C)c5ccc(OC)cc5)[C@H]4C)c4ccccc43)cc2)cc1`, 0.045. The compound `[N-]=[N+]=NCc1ccccc1C[C@]1(C(=O)NCC(O)CO)N=C(c2ccc(OCCCO)cc2)O[C@H]1c1ccccc1` (stereo partly drawn) showed a composite z-score of 0.108. On the same count and under the same terms, for `COc1ccc([Si](C)(C)[C@H]2[C@H](CCO)O[C@@]3(C(=O)N(Cc4ccc(N5C(=O)COc6ccccc65)cc4)c4ccccc43)[C@@H]2C)cc1` the value was -0.0122; for `C=C(COC)/C(=C/C[C@H](OC(=O)c1ccncc1)c1ccc(OCCO)cc1)c1cnc2ccccc2c1`, 0.334; for `C=CCOC(=O)[C@@H]1[C@H]2C(=O)O[C@H](c3ccccc3)[C@H](c3ccccc3)N2[C@H](c2ccc(OCCOC(=O)[C@@H]3C[C@@H]4C(=O)N[C@@H](Cc5ccccc5)C(=O)N4[C@@H]3c3ccc(O)cc3)cc2)[C@@]12C(=O)Nc1ccc(I)cc12`, 0.0186.
